Results reported in ChEMBL document CHEMBL1157539, “Thousands of chemical starting points for antimalarial lead identification” (Nature, 2010).
Values joined by “and” are separate entries in the source; they are usually repeats but may differ in a detail not shown here. Equal values may be shown once.

Each compound was assayed on Plasmodium falciparum (assay: GSK_TCMDC: Inhibition of Plasmodium falciparum 3D7 in whole red blood cells, using parasite LDH activity as an index of growth. Test compounds present at 2uM).
Format: functional

Row | SMILES | Inhibition
1 | CC(=O)Nc1cccc(CNc2cc(C)nc(Nc3ccc(C)cc3)n2)c1 | 82%
2 | COc1cccc(C(C)(C)NC[C@@H](O)[C@H](Cc2ccccc2)NC(=O)c2cc(C3CCCC3)cc(N3CCCCS3(=O)=O)c2F)c1.O=CO | 99%
3 | O=C(Nc1ccc(OC2CCN(Cc3ccccc3)CC2)c(Cl)c1)c1ccco1.O=C(O)C(F)(F)F | 96%
4 | Cc1ccnc(NC(c2cccc(Cl)c2Cl)c2ccc3cccnc3c2O)c1 (stereo not given) | 86%
5 | Cc1cccc2nc(-c3ccc(-c4cccc(CN5CCN(c6ccc(C#N)cn6)CC5)c4)s3)[nH]c12.O=C(O)C(F)(F)F | 85%
6 | CN1C(C)(C)CC(NC(=O)c2ccc(-c3nc4cc(Cl)c(Cl)cc4[nH]3)cc2)CC1(C)C | 98%
7 | Cc1[nH]c2cc(F)ccc2c(=O)c1Cc1ccc(Cl)cc1.Cc1[nH]c2cccc(F)c2c(=O)c1Cc1ccc(Cl)cc1 | 94% and 93%
8 | CN(C)c1ccc(-c2csc(C(=O)NC3CCN(Cc4ccc(C(C)(C)C)cc4)C3)c2)cc1.O=C(O)C(F)(F)F (stereo not given) | 99%
9 | CCN(CC)CCc1ccc2c(=O)cc(CCc3cccc(F)c3F)n(CC(=O)N(C)Cc3ccc(-c4ccc(C(F)(F)F)cc4)cc3)c2c1.O=C(O)C(O)C(O)C(=O)O | 97%
10 | COc1cccc2cc(C(=O)N[C@@H](CC(C)C)C(=O)N[C@H](C=NN3CCOC3=O)Cc3ccccc3)oc12 | 96%
11 | Cc1nc(O)c2c(ccc3ccc(CNc4ccc(C(=O)N[C@@H](CCC(=O)O)C(=O)O)cc4)cc32)n1 | 89%
12 | CN1CCN(c2ccc(Nc3ccnc4ccc(-c5ccccc5)cc34)cc2)CC1 | 100%
13 | CNC(=O)c1cc(S(=O)(=O)Nc2ccc(OC)cc2)cs1 | 95%
14 | CN(CCCN(C)c1cc(NC(=O)c2ccc(F)cc2)ccn1)Cc1cccc(O)c1.O=C(O)C(F)(F)F | 90%
15 | CN1CCC(c2cc3c(cc2Br)CCN3C(=O)Nc2ccc(-c3ccncc3)c(Cl)c2)CC1 | 91%
16 | N#Cc1ccc(CN2CCC(Oc3ccc(NC(=O)c4cccs4)cc3)C2)cc1.O=C(O)C(F)(F)F (stereo not given) | 82%
17 | CC(C)CCN(Cc1cncn1Cc1cccc(C(F)(F)F)c1)C(=O)c1ccccc1C#N | 99%
18 | O=C(NC1CCCCC1)C1CCCN(C(=O)c2ccc(O)c(-c3ccc(Cl)c(Cl)c3)c2)C1 (stereo not given) | 89%
19 | Cc1cc(Nc2ccc3ccccc3c2)n2ncnc2n1 | 96%
20 | Cc1c(CNCCCNc2nc3cscc3[nH]2)sc(C(F)F)c1Br.Cl | 99%

Row | SMILES | Inhibition
21 | c1ccc(-c2[nH]c3ccccc3c2CN2CCC(N3CCCCC3)CC2)nc1 | 100%
22 | O=C(Nc1cccc(F)c1)NC1CCN(CCCCCNC(=O)C2CC2c2ccc(Cl)c(Cl)c2)CC1 (stereo not given) | 100%
23 | N#Cc1ccc2[nH]cc(C(=O)CCCCCN(Cc3ccccc3)Cc3ccccc3)c2c1 | 93%
24 | COc1ccc(CN(C)CCCc2ccc(NC(=O)c3cc4ccccc4[nH]3)cc2)cc1OC.O=C(O)/C=C/C(=O)O | 97%
25 | c1cncc(-c2cc(N3CCc4ccccc4C3)nc(-c3ccncc3)n2)c1 | 100%
26 | NC1CCN(Cc2ccc(-c3cccc(-c4nc5ccccc5[nH]4)c3)cc2)C1.O=C(O)C(F)(F)F (stereo not given) | 98%
27 | Cc1cc(N[C@@H](CC(C)C)C(=O)NCCOc2ccccc2)nc(NCCc2ccccc2)n1.O=C(O)C(F)(F)F | 94%
28 | CCC(C)CN1CCN(c2ccc(NC(=O)c3cccs3)cc2)C(C)C1.O=C(O)C(F)(F)F (stereo not given) | 95%
29 | CCCO[C@H](C(=O)OC)[C@@H](CC1Cc2ccccc2C1)C(=O)NCCC1=CCCCC1 | 93%
30 | COc1cc(O)c2c(=O)c(OC)c(-c3cccc(Cl)c3OCC(=O)O)oc2c1OC | 100%
31 | Cc1cnc(C(=O)Nc2cccc(-c3ccc(-c4nc5cc(F)ccc5[nH]4)cc3)c2)cn1 | 100%
32 | O=C(NC1CCN(Cc2ccccc2)CC1)c1cccc(-c2cc3cc(Cl)c(Cl)cc3[nH]2)c1.O=C(O)C(F)(F)F | 100%
33 | CN(C)CCOc1cc(NC(=O)Nc2ccc(-c3ccncc3)c(C(F)(F)F)c2)ccc1Cl | 100%
34 | CCNc1cc(C(=O)N[C@@H](Cc2ccc(F)c(F)c2)[C@H](O)CNC2CCCCC2)cc(N2CCCCS2(=O)=O)c1.Cl | 100%
35 | CC(C)NCC(O)COc1ccc(Cc2ccc(OCC(O)CNC(C)C)cc2)cc1.Cl (stereo not given) | 100%
36 | O=C(Nc1cc(C(F)(F)F)cc(C(F)(F)F)c1)Nc1cc(C(F)(F)F)cc(C(F)(F)F)c1 | 97%
37 | Cl.N=C(N)NN=Cc1cc2ccccc2c2ccccc12 | 100%
38 | O=C(Nc1ccc(OC2CCN(Cc3ccsc3)CC2)c(Cl)c1)c1cccs1.O=C(O)C(F)(F)F | 94%
39 | c1ccc(C2CCC(N3CCC(N4CCN(c5ccccc5)CC4)CC3)CC2)cc1 (stereo not given) | 97%
40 | CCN1C(c2ccc(Cl)cc2)C(CNCc2ccccc2O)CC1(C)CO (stereo not given) | 99%
